Test results reported in PubChem BioAssay (EPA / NIEHS).
“And” between values parts separate entries of the source, which are not always exact repeats. Equal entries are not always repeated. Results filed as inconclusive are left out. Where a structure was tested more than once in an assay, its records may differ in their call. The source made the active and inactive calls. How the source made its calls, unless noted: active means hit-call score of the fitted dose curve at least 0.9, where 1 is the maximum; inactive means score below 0.9.

How the values were obtained:
[1] = ATG_TCF_b_cat_CIS: Attagene CIS-FACTORIAL HepG2 Assay for human T-Cell-Factor with beta-catenin (TCF/b-cat) (AID 2282965); conditions: HepG2 TCF/beta-catenin cis-reporter transcription, actives raise or lower the signal
How it was run: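 HepG2, transient MRTU transfection, cis-element-driven reporters (endogenous TFs). 24 h compound exposure. Readout: reporter mRNA by RT-PCR + 6-FAM primer extension, HpaI digest, capillary electrophoresis. Gain/loss fit vs DMSO baseline.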

[2] = ATG_TAL_CIS: Attagene CIS-FACTORIAL HepG2 Assay for human TAL Basal Promoter (AID 2282966); conditions: HepG2 Attagene cis-factorial TAL promoter reporter; actives raise or lower the signal;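 further: background control endpoint measuring basal TAL promoter reporter mRNA not a specific factor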
How it was run: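 Endogenous transcription-factor activity is sensed in HepG2 cells through transfected cis-promoter reporter constructs. After 24 h dosing, reporter transcripts are quantified by RT-PCR and capillary electrophoresis. Gain or loss of signal is fitted relative to DMSO.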

[3] = ATG_TGFb_CIS: Attagene CIS-FACTORIAL HepG2 Assay for human Transforming Growth Factor (TGF) (AID 2282967); conditions: HepG2 Attagene CIS TGFb reporter, mRNA transcription; actives raise or lower the signal
How it was run: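 Endogenous TGFB1-linked transcription factor activity read as reporter mRNA via RT-PCR and capillary electrophoresis, 24 h after dosing transiently transfected HepG2 cells. Gain or loss of signal fitted relative to DMSO.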

[4] = ATG_VDRE_CIS: Attagene CIS-FACTORIAL HepG2 Assay for human Vitamin D Receptor Element (VDRE) (AID 2282968); conditions: HepG2 VDRE cis-reporter transcription, actives raise or lower the signal
How it was run: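 Compounds were applied for 24 h to HepG2 cells transfected with promoter-regulated reporter units. Total RNA was reverse-transcribed, and reporter amplicons were fluorescently labelled and sized by capillary electrophoresis.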

[5] = ATG_M_19_TRANS: Attagene TRANS-FACTORIAL HepG2 Assay for M19 Transcription Factor (Internal Marker) (AID 2282974; active means hit-call score of the fitted dose curve at least 0.9, where 1 is the maximum); conditions: HepG2 Attagene TRANS-FACTORIAL M19 internal marker reporter
How it was run: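 Using RT-PCR and capillary electrophoresis, reporter mRNA from transiently transfected human HepG2 cells was quantified following 24 h exposure; activity was fitted in the positive direction against DMSO.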

[6] = target: Nuclear receptor subfamily 1 group I member 3 (Homo sapiens) (UniProt Q14994); experiment: ATG_CAR_TRANS: Attagene TRANS-FACTORIAL HepG2 Assay for human Constitutive Androstane Receptor (CAR) (AID 2282969; active means hit-call score of the fitted dose curve at least 0.9, where 1 is the maximum;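 further: activators raise reporter mRNA above DMSO so AC50 marks induction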); conditions: HepG2 Attagene TRANS-FACTORIAL CAR reporter
Nuclear receptor subfamily 1 group I member 3 (Homo sapiens), sequence (Q14994 whole entry, looked up, the tested form may be a part): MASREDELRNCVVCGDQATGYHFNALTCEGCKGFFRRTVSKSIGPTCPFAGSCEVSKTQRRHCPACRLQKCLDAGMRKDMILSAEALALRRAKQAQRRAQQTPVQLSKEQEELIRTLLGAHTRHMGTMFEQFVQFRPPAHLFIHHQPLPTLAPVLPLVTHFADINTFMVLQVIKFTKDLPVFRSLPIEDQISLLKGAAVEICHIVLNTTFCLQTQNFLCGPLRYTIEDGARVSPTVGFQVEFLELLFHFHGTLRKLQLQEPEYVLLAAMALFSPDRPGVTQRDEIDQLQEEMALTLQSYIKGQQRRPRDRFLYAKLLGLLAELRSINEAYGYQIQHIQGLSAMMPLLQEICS
How it was run: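 Transiently transfected HepG2, multiplex TRANS reporters (CAR-Gal4 chimera driving GAL4-UAS reporter). 24 h dosing. Readout: reporter transcript by RT-PCR + capillary electrophoresis, fluorescence intensity; positive direction vs DMSO.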

[7] = target: Estrogen receptor (Homo sapiens) (UniProt P03372); experiment: ATG_ERa_TRANS: Attagene TRANS-FACTORIAL HepG2 Assay for human Estrogen Receptor alpha (ERa) (AID 2282970; active means hit-call score of the fitted dose curve at least 0.9, where 1 is the maximum); conditions: HepG2 Attagene TRANS ERa GAL4 reporter, mRNA
Estrogen receptor (Homo sapiens), sequence (P03372 whole entry, looked up, the tested form may be a part): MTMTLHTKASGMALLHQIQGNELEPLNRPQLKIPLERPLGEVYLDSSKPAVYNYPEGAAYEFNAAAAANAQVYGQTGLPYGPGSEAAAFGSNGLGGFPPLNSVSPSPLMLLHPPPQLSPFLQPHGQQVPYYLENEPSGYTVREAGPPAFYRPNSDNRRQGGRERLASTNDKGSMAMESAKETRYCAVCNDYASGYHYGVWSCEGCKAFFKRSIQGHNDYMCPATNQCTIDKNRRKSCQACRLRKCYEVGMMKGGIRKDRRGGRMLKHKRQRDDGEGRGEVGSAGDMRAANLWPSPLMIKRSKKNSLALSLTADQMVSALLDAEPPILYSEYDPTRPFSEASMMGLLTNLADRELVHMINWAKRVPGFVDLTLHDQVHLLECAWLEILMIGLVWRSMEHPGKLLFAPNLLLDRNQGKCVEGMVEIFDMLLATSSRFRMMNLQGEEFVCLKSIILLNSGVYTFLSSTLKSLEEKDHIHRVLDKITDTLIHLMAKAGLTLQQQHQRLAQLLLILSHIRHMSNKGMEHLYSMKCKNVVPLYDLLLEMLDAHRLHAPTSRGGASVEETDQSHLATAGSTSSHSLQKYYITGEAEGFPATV
How it was run: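 Transfected HepG2 cells carrying GAL4-UAS-driven reporter units were dosed for 24 hours. Total RNA was reverse-transcribed, reporter sequences PCR-amplified, FAM-labelled, HpaI-digested and resolved by capillary electrophoresis. Increases over DMSO control defined activity.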

[8] = target: X-box-binding protein 1 (Homo sapiens) (UniProt P17861); experiment: ATG_Xbp1_CIS: Attagene CIS-FACTORIAL HepG2 Assay for human X-box Binding Protein 1 (XBP1) (AID 2282972); conditions: HepG2 XBP1 cis-element reporter, Attagene multiplex; actives raise or lower the signal
X-box-binding protein 1 (Homo sapiens), sequence (P17861 whole entry, looked up): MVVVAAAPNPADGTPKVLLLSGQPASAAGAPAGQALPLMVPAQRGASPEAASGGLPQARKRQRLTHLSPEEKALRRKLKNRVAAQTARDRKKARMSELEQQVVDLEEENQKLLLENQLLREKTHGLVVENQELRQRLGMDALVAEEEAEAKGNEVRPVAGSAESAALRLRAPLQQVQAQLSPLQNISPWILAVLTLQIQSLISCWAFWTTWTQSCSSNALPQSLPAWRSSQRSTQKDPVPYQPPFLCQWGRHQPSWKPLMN
How it was run: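 Multiplexed cis-reporter readout in transfected HepG2 liver cells. Exposure lasted 24 hours. Activity in either direction was fitted against DMSO as negative control and baseline.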

[9] = target: Steroid hormone receptor ERR1 (Homo sapiens) (UniProt P11474); experiment: ATG_ERRa_TRANS: Attagene TRANS-FACTORIAL HepG2 Assay for human Estrogen-Related Receptor alpha (ERRa) (AID 2282971; active means hit-call score of the fitted dose curve at least 0.9, where 1 is the maximum); conditions: HepG2 Attagene TRANS reporter, ERRa transactivation
Steroid hormone receptor ERR1 (Homo sapiens), sequence (P11474 whole entry, looked up, the tested form may be a part): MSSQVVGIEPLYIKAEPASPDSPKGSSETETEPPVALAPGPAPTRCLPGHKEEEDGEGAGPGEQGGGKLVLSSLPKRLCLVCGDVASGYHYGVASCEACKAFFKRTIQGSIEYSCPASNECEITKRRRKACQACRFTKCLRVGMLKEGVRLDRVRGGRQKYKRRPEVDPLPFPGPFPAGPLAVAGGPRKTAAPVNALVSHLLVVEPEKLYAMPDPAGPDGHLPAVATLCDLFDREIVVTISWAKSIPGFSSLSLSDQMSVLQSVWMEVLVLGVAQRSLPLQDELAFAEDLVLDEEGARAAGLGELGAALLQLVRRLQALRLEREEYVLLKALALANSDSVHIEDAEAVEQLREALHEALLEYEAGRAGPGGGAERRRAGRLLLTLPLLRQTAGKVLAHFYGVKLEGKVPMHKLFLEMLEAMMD
How it was run: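 HepG2 cells were transiently transfected with multiple GAL4-UAS reporter units, then dosed with compound for 24 h. Total RNA was reverse-transcribed, reporter cDNA PCR-amplified and fluorescently labelled, and fragments resolved by capillary electrophoresis; induction was compared with DMSO.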

[10] = ATG_GAL4_TRANS: Attagene TRANS-FACTORIAL HepG2 Assay for GAL4 (Internal Marker) (AID 2282976; active means hit-call score of the fitted dose curve at least 0.9, where 1 is the maximum); conditions: HepG2 Attagene TRANS GAL4 internal marker reporter
How it was run: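 Fluorescence from capillary electrophoresis of labelled RT-PCR products quantifies reporter mRNA induction after 24 h dosing of HepG2 cells carrying transfected GAL4-UAS reporter transcription units. Vehicle DMSO serves as baseline.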

Measured: AC50

O=C(c1ccc(OCCN2CCCCC2)cc1)c1c(-c2ccc(O)cc2)sc2cc(O)ccc12
inactive: [1] | [2] | [3] | [4] | [5]
active: [1] 11.1 µM and 15.5 µM | [2] 20.4 µM and 11.1 µM | [3] 14.7 µM

COc1ccc(C(C)=O)cc1
not listed: [9] | [10]
inactive: all other assays above

C[C@]12CC[C@@H]3c4ccc(O)cc4CC[C@H]3[C@@H]1CC[C@@H]2O
active: [4] 8.99 µM and 4.21 µM
inactive: [1] | [2] | [3] | [4] | [9] | [5] | [10]

N=C1N=C(N)c2ccccc21
active: [7] 100 µM
not listed: [9] | [10]
inactive: all other assays above

CC(=O)OCC=C(C)CCC=C(C)CCC=C(C)C
inactive: [3] | [4] | [6] | [9]
active: [1] 148 µM | [2] 100 µM | [7] 9.02 µM

CC(C)N(c1ccccc1)C(C)C
not listed: [5] | [9] | [10]
inactive: all other assays above

[O-]/[N+](=N\O)c1ccccc1
active: [7] 42.3 µM
not listed: [5] | [8] | [10]
inactive: all other assays above

CC(C)Cc1ccccc1
inactive: [1] | [2] | [3]

CCCCCCCCCCCCS
active: [4] 42.5 µM | [5] 5.01 µM
not listed: [9]
inactive: all other assays above

CC(=O)CCC=C(C)CCC=C(C)C
active: [4] 7.02 µM
not listed: [5] | [9] | [10]
inactive: all other assays above

CC(C)COC(=O)c1ccccc1O
not listed: [9]
inactive: all other assays above

CCC=C(C)C=O
active: [3] 0.643 µM | [7] 15.3 µM
inactive: all other assays above

CCOC(=O)COC(=O)c1ccccc1C(=O)OCC
not listed: [5] | [9] | [10]
inactive: all other assays above

CCC(CC)CO
not listed: [9]
inactive: all other assays above

c1ccc(OCCOc2ccccc2)cc1
not listed: [9] | [10]
inactive: all other assays above

CC(C)(C)c1ccc(S)cc1
not listed: [5] | [9]
inactive: all other assays above

CCCCOCCOC(=O)c1ccccc1C(=O)OCCOCCCC
active: [4] 11 µM
not listed: [9] | [10]
inactive: all other assays above

Cc1ccccc1S
active: [1] 55.9 µM | [8] 75.5 µM
not listed: [9] | [10]
inactive: all other assays above

C=CC(C)CCCC(C)(C)O (stereo unspecified)
inactive: [1] | [2] | [3] | [4]

CCCO[Si](OCCC)(OCCC)OCCC
not listed: [9]
inactive: all other assays above

Cc1ccc(C(C)(C)O)cc1
not listed: [5] | [9] | [10]
inactive: all other assays above

CCCCOCC(C)OCC(C)O (stereo unspecified)
not listed: [9] | [10]
inactive: all other assays above

CC1(C)[C@H](C=C(Cl)Cl)[C@H]1C(=O)OCc1cccc(Oc2ccccc2)c1
active: [4] 4.62 µM | [7] 8.45 µM
not listed: [9]
inactive: all other assays above

CC/C=C\CCOC(C)OCC (stereo unspecified)
not listed: [5] | [9]
inactive: all other assays above

c1ccc2c(c1)-c1ccc3ccc4cccc5cc-2c1c3c45
inactive: [1] | [2] | [3] | [4] | [6]
active: [7] 0.422 µM

CC(C)(C)c1cc(CCC(=O)OCCSCCOC(=O)CCc2cc(C(C)(C)C)c(O)c(C(C)(C)C)c2)cc(C(C)(C)C)c1O
not listed: [7] | [10]
inactive: all other assays above

C=C1CC[C@H]2O[C@]2(C)CC[C@@H]2[C@@H]1CC2(C)C
not listed: [9] | [10]
inactive: all other assays above

Brc1cc(Br)cc(Br)c1
active: [3] 100 µM | [4] 65 µM
not listed: [5] | [10]
inactive: all other assays above

CN(C)C
not listed: [9]
inactive: all other assays above

NCCN1CCNCC1
not listed: [9] | [10]
inactive: all other assays above

CC/C=C\C#N
not listed: [9] | [10]
inactive: all other assays above

CCOC(=O)C=Cc1ccccc1
not listed: [9]
inactive: all other assays above

CCC(C)COC(=O)CC(C)C (stereo unspecified)
not listed: [9]
inactive: all other assays above

C=COCC1CCC(COC=C)CC1 (stereo unspecified)
not listed: [9]
inactive: all other assays above

CCCCCCC(O)CCOC(C)=O (stereo unspecified)
not listed: [5] | [6] | [8]
inactive: all other assays above

O=C1OCc2ccccc21
not listed: [7] | [9] | [10]
inactive: all other assays above

C=CCCCCCCCCC(=O)OCC
active: [3] 0.332 µM
not listed: [5] | [6]
inactive: all other assays above

CN1CCc2cccc3c2[C@H]1Cc1ccc(O)c(O)c1-3
active: [2] 8.44 µM
inactive: [1] | [3] | [4] | [7] | [8]

NNC(=O)OCc1ccccc1
not listed: [6]
inactive: all other assays above

C1COCO1
not listed: [6] | [10]
inactive: all other assays above

O=c1cc[nH]cc1
active: [3] 0.0823 µM
inactive: [1] | [2] | [4] | [6] | [8]

CC(=O)Oc1c(C)c(C)c2c(c1C)CC[C@@](C)(CCC[C@H](C)CCC[C@H](C)CCCC(C)C)O2
not listed: [6] | [10]
inactive: all other assays above

CN(C)c1ccc(C=O)cc1
not listed: [5] | [6]
inactive: all other assays above

CCCCCCCCCCOC(=O)c1ccccc1C(=O)OCCCCCCCC
not listed: [7] | [9]
inactive: all other assays above

CC(=O)C1C(=O)C=C(C)OC1=O (stereo unspecified)
not listed: [7] | [9] | [10]
inactive: all other assays above

CCCCCCCCCCCCCC(=O)OCC
not listed: [7] | [9] | [10]
inactive: all other assays above

CCCCOCCOCCOCCO
not listed: [6]
inactive: all other assays above

CCCCCCCC(=O)N(C)C
not listed: [6]
inactive: all other assays above

CC(O)CNCC(C)O (stereo unspecified)
not listed: [5] | [7] | [9]
inactive: all other assays above

C=C(C)C(=O)OCCC(C)OC(=O)C(=C)C (stereo unspecified)
not listed: [6] | [10]
inactive: all other assays above

CCCCN(CCO)CCO
inactive: [1] | [2] | [3] | [4] | [7]

O=C1CCC(=O)N1
not listed: [6] | [10]
inactive: all other assays above

CCCCCCCOC(C)=O
inactive: [1] | [2] | [3] | [4] | [8]
active: [7] 17.6 µM

NC(=O)c1c(Cl)cccc1Cl
not listed: [5] | [6] | [10]
inactive: all other assays above

CCCCN(CCCC)CCCCCCN(CCCC)CCCC
inactive: [1] | [2] | [3] | [4] | [6] | [5]

O=C(O)c1cc2ccccc2cc1O
not listed: [5] | [6] | [10]
inactive: all other assays above

CCOCC(C)O (stereo unspecified)
not listed: [6] | [10]
inactive: all other assays above

CCNC(=S)NCC
inactive: [1] | [2] | [3] | [4] | [6] | [8]
